Experimental data from PubChem BioAssay (EPA / NIEHS).
“And” between values parts separate entries of the source, which are not always exact repeats. Equal values may be shown once. Inconclusive results are not listed. A structure can be active in one record and inactive in another. The source made the active and inactive calls. The calls were made as follows: active = hit-call score of the fitted dose curve at least 0.9, where 1 is the maximum; inconclusive = response in the unintended direction; inactive = score below 0.9.

Tests used:
[1] = target: Estrogen receptor (Homo sapiens) (UniProt P03372); assay: OT_ER_ERaERa_0480: Odyssey Thera (OT) 8-hour HEK293T Protein-Complementation Assay for Estrogen Receptor-alpha/-alpha Homodimer (AID 2283351);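 also: rise in fluorescence from reassembled reporter fragments on ERα LBD homodimer in nucleus or whole cell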
In short: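 Cells were treated for 8 hours, then imaged on a laser scanning plate cytometer. Complementation of reporter fragments fused to the human ERα ligand-binding domain (residues 310-547) in HEK293T gave fluorescence, and gain of signal over vehicle was fitted.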

[2] = target: T1, Estrogen receptor (Homo sapiens) + Estrogen receptor beta (Homo sapiens) (UniProt P03372+Q92731); assay: OT_ER_ERaERb_0480: Odyssey Thera (OT) 8-hour HEK293T Protein-Complementation Assay for Estrogen Receptor-alpha/-beta Heterodimer (AID 2283352)
In short: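 Fluorescence increase from reconstituted reporter fragments, quantified by laser scanning cytometer, reflects ER-alpha/ER-beta heterodimer formation in human HEK293T cells. Exposure 8 h; positive-direction fitting against DMSO vehicle.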

[3] = target: T1, Estrogen receptor (Homo sapiens) + Estrogen receptor beta (Homo sapiens); assay: OT_ER_ERaERb_1440: Odyssey Thera (OT) 24-hour HEK293T Protein-Complementation Assay for Estrogen Receptor-alpha/-beta Homodimer (AID 2283356);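 also: heteromer of ER alpha and ER beta binding domains; hits raise reporter fluorescence and both agonists and antagonists give an increase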
In short: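 Fragment complementation between ER alpha (310-547) and ER beta (263-489) ligand-binding domains in HEK293T cells; signal read 24 h post-dosing by laser scanning cytometer. Gain of fluorescence relative to DMSO fitted.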

[4] = target: Estrogen receptor beta (Homo sapiens) (UniProt Q92731); assay: OT_ER_ERbERb_0480: Odyssey Thera (OT) 8-hour HEK293T Protein-Complementation Assay for Estrogen Receptor-beta/-beta Homodimer (AID 2283357);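 also: active means signal gain over DMSO baseline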
In short: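 ER-beta LBD homodimer PCA stably expressed in HEK293T; 8 h compound exposure, then formaldehyde fixation and Draq5 staining. Gain in nuclear/cytoplasmic fluorescence intensity versus DMSO vehicle, read on laser scanning cytometer.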

PGR (gene 5241) = PGR (gene 5241) (UniProt P06401); assay: NVS_NR_hPR: NovaScreen (NVS) Nuclear Receptor Binding Assay for human Progestron Receptor (PR) (AID 2283360);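 also: active means loss of bound radioligand signal versus DMSO baseline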
In short: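 Radioligand competition binding on receptor extracted from T47D cells, read by scintillation counting 18 h after dosing. Loss of signal versus DMSO; primary screen in duplicate at 25 uM, actives followed in concentration series.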

[5] = target: Retinoic acid receptor alpha (Homo sapiens) (UniProt P10276); assay: NVS_NR_hRARa_Agonist: NovaScreen (NVS) Nuclear Receptor Binding Assay for human Retinoic Acid Alpha Receptor Agonism (RAR) (AID 2283361)
In short: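 Agonist-mode TR-FRET binding format using extracted protein, measured at 2 h post-dosing. Initial duplicate single-point screen at 25 uM preceded concentration series for actives; activity was normalized to DMSO baseline.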

[6] = target: Nuclear receptor subfamily 1 group I member 2 (Homo sapiens) (UniProt O75469); assay: NVS_NR_hPXR: NovaScreen (NVS) Nuclear Receptor Binding Assay for human Pregnane X Receptor (PXR) (AID 2283365);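 also: a drop in FRET signal versus DMSO baseline means the compound binds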
In short: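 Human PXR binding measured by TR-FRET in a cell-free format, 2 h exposure. Single-concentration duplicates at 25 uM preceded concentration-response retests of actives; endpoint fitted positively relative to DMSO, loss of signal indicating binding.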

[7] = target: guinea pig Sigma Receptor, Non-selective Binding, SIGMAR1 (gene 100135589) (UniProt Q60492); assay: NVS_OR_gSIGMA_NonSelective: NovaScreen (NVS) Nuclear Receptor Binding Assay for guinea pig Sigma Receptor, Non-selective Binding (AID 2283367)
In short: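 Guinea pig brain membrane sigma sites were labelled with a radioligand, and bound radioactivity was counted after filtration 1 h post-dose. Compounds were screened at 25 uM in duplicate, then retested as concentration series when active.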

[8] = target: Androgen Receptor/SRC-1 Co-activator, AR (gene 367) (UniProt P10275); assay: OT_AR_ARSRC1_0960: Odyssey Thera (OT) 16-hour HEK293T Protein-Complementation Assay for Androgen Receptor/SRC-1 Co-activator (AID 2283353);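 also: actives raise the signal above DMSO so potency reflects increased AR and SRC-1 complex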
In short: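 Stable HEK293T line carries AR and SRC-1 each linked to a Venus fragment; chemicals are applied for 16 h, cells imaged at two wavelengths, and the 488 nm nucleus/cytoplasm ratio is taken as the signal, rising relative to DMSO.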

[9] = target: Androgen Receptor/SRC-1 Co-activator, AR (gene 367) (UniProt P10275); assay: OT_AR_ARSRC1_0480: Odyssey Thera (OT) 8-hour HEK293T Protein-Complementation Assay for Androgen Receptor/SRC-1 Co-activator (AID 2283354);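 also: hits raise the complementation signal above DMSO so AC50 marks enhancers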
In short: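 Reconstituted split-Venus YFP signal from AR–SRC-1 interaction, read by imaging 8 h post-dose in stable HEK293T lines. The 488 nm nucleus-to-cytoplasm ratio (≥400 cells/image) was fitted upward against DMSO.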

[10] = target: rat Mineralocorticoid Receptor (MR), Nr3c2 (gene 25672) (UniProt P22199); assay: NVS_NR_rMR: NovaScreen (NVS) Nuclear Receptor Binding Assay for rat Mineralocorticoid Receptor (MR) (AID 2283355)
In short: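 Primary HTS ran in duplicate at a single 25 uM concentration, with concentration-series follow-up for actives. Receptor source: adrenalectomized rat brain supernatant, cell-free. Radioligand displacement read by scintillation at 24 h, relative to DMSO baseline.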

[11] = target: human Peroxisome Proliferator-activated Receptor alpha (PPARa), PPARA (gene 5465) (UniProt Q07869); assay: NVS_NR_hPPARa: NovaScreen (NVS) Nuclear Receptor Binding Assay for human Peroxisome Proliferator-activated Receptor alpha (PPARa) (AID 2283359);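 also: activity means loss of TR-FRET signal versus DMSO baseline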
In short: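 Loss of TR-FRET binding signal relative to DMSO was measured 1 h after chemical addition to extracted receptor protein. Chemicals were first tested in duplicate at 25 uM, and actives were followed up in concentration series.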

[12] = target: rat Androgen Receptor (AR), Ar (gene 24208) (UniProt P15207); assay: NVS_NR_rAR: NovaScreen (NVS) Nuclear Receptor Binding Assay for rat Androgen Receptor (AR) (AID 2283366)
In short: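 Actives from a duplicate single-concentration (25 uM) primary run went on to concentration series. Displacement of radioligand was counted by filtration and scintillation, 18 h post-dose, using prostate extracts from testosterone-pretreated rats, with DMSO as baseline.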

[13] = system: guinea pig Dopamine Transporter (DAT), gene 100714898; assay: NVS_TR_gDAT: NovaScreen (NVS) Transporter Assay for guinea pig Dopamine Transporter (DAT) (AID 2283369);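 also: active compounds lower bound radioligand signal relative to DMSO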
In short: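 Radioligand displacement on membranes from guinea pig striatum, 2 h exposure, bound label counted by filtration and scintillation. Tested at 25 uM in duplicate, then actives in concentration series to 50 uM; DMSO as negative control.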

[14] = target: Peroxisome proliferator-activated receptor gamma (Homo sapiens) (UniProt P37231); assay: NVS_NR_hPPARg: NovaScreen (NVS) Nuclear Receptor Binding Assay for human Peroxisome Proliferator-activated Receptor gamma (PPARg) (AID 2283370)
In short: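 Fluorescence polarization readout of ligand binding to extracted human PPARg, measured at 2 h. Duplicate single-point screen at 25 uM, then concentration-series retesting; activity defined as signal loss versus DMSO.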

[15] = target: Bile acid receptor (Homo sapiens) (UniProt Q96RI1); assay: NVS_NR_hFXR_Antagonist: NovaScreen (NVS) Nuclear Receptor Binding Assay for human Farnesoid X Receptor Antagonism (FXR) (AID 2283350)
In short: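 Antagonist-format time-resolved FRET binding assay with extracted human receptor protein, read 1 hour after compound addition. Compounds first screened at 25 uM in duplicate, then actives tested in concentration series, with loss of signal relative to DMSO.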

[16] = target: Retinoic acid receptor alpha (Homo sapiens) (UniProt P10276); assay: NVS_NR_hRAR_Antagonist: NovaScreen (NVS) Nuclear Receptor Binding Assay for human Retinoic Acid Alpha Receptor Antagonism (RAR) (AID 2283358)
In short: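 RARalpha antagonism was read by TR-FRET as loss of binding signal versus DMSO, 2 h after chemical addition, in a biochemical format. Single-concentration duplicates (25 uM) were run first, and actives were retested in concentration series.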

[17] = target: Glucocorticoid receptor (Homo sapiens) (UniProt P04150); assay: NVS_NR_hGR: NovaScreen (NVS) Nuclear Receptor Binding Assay for human Glucocorticoid Receptor (GR) (AID 2283363);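 also: activity is loss of specific radioligand binding signal relative to DMSO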
In short: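 Compounds first tested in duplicate at 25 uM, actives followed up in concentration series. Binding to extracted GR protein measured as competitive radioligand displacement, filter scintillation read 16 h post-dosing, normalised to DMSO.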

[18] = target: human Adenosine Transporter (Adot), SLC29A1 (gene 2030) (UniProt Q99808); assay: NVS_TR_hAdoT: NovaScreen (NVS) Transporter Assay for human Adenosine Transporter (Adot) (AID 2283368)
In short: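 Binding displacement on U937 extracted protein, read 1 h post-dose by filtration and scintillation counting. Primary duplicate test at 25 uM, then singleton concentration series with 50 uM top; DMSO baseline.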

[19] = target: human Thyroid Receptor Alpha (TRa), THRA (gene 7067) (UniProt P10827); assay: NVS_NR_hTRa_Antagonist: NovaScreen (NVS) Nuclear Receptor Binding Assay for human Thyroid Receptor Alpha Antagonism (TRa) (AID 2283362);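 also: activity is loss of signal relative to DMSO baseline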
In short: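 Actives from a duplicate 25 uM single-point screen were retested in concentration series. The cell-free antagonist-format binding assay was read by AlphaLISA chemiluminescence at 1 h, scored as signal loss relative to DMSO.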

Sequence of Androgen Receptor/SRC-1 Co-activator, AR (gene 367) (P10275 whole entry, looked up, the tested form may be a part): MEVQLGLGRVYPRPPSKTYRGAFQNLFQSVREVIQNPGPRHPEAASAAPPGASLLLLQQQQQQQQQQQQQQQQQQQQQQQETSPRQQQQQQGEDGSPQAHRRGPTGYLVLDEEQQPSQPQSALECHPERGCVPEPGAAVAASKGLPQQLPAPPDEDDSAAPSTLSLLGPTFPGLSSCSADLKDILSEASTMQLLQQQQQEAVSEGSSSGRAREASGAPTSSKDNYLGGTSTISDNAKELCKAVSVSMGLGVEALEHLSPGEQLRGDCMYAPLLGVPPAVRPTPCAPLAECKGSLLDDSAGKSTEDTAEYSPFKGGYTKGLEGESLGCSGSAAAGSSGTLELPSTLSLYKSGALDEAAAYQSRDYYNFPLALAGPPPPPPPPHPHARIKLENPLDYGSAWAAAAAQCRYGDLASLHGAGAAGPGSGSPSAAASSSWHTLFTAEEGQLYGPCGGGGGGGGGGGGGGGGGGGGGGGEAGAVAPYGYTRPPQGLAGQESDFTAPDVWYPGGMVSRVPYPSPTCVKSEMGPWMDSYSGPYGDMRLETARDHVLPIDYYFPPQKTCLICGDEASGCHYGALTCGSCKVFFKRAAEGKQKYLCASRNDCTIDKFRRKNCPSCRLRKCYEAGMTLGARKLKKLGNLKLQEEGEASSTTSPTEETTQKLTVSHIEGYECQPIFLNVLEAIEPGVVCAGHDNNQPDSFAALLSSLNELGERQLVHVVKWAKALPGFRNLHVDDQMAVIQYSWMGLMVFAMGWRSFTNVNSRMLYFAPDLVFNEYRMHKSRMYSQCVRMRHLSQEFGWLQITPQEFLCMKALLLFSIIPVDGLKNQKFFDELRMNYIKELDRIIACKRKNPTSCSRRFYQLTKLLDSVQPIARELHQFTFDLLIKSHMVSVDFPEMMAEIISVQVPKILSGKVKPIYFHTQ
Sequence of Nuclear receptor subfamily 1 group I member 2 (Homo sapiens) (O75469 whole entry, looked up): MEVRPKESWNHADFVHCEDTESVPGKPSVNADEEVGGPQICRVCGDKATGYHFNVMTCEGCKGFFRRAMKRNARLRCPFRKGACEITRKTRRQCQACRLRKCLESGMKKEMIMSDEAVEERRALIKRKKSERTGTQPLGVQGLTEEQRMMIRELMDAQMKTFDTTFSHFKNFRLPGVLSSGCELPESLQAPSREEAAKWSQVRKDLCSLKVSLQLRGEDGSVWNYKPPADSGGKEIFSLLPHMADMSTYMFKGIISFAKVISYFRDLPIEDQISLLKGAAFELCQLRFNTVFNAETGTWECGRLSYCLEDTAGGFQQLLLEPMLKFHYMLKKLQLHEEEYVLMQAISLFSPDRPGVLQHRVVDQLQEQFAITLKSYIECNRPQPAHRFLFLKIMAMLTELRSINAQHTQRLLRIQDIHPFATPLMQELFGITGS
T1 sequence (P03372 whole entry, looked up, the tested form may be a part): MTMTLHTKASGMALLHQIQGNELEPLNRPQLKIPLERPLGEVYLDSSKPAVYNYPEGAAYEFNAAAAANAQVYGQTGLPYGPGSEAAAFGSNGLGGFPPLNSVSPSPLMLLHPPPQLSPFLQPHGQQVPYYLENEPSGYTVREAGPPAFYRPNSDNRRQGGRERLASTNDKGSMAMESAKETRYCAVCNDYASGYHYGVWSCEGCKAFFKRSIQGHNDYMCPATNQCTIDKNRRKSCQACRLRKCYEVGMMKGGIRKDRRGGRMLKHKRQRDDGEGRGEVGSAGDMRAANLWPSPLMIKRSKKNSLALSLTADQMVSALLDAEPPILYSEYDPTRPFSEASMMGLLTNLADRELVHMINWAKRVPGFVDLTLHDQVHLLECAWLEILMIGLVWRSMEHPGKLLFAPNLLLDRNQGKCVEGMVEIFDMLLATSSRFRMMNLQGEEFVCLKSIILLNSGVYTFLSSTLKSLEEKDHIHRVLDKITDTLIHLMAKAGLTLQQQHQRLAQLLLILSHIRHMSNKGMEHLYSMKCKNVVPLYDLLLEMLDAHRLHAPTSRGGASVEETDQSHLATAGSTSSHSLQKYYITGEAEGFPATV
T1 sequence (Q92731 whole entry, looked up, the tested form may be a part): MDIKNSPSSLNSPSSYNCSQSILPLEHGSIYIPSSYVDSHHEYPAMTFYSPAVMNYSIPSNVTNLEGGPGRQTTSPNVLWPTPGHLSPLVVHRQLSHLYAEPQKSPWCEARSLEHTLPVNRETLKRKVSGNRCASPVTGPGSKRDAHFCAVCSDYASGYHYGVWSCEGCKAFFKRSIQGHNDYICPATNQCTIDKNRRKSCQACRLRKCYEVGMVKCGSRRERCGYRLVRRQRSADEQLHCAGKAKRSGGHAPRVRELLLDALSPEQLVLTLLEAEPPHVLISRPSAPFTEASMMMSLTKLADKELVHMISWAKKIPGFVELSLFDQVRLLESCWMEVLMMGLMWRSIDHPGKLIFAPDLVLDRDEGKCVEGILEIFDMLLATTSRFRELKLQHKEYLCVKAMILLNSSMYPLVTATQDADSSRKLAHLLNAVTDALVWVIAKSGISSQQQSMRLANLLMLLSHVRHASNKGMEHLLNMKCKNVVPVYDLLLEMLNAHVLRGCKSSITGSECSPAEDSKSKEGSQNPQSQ
Sequence of Estrogen receptor (Homo sapiens) (P03372 whole entry, looked up, the tested form may be a part): as the sequence (P03372 whole entry, looked up, the tested form may be a part) above
Sequence of rat Mineralocorticoid Receptor (MR), Nr3c2 (gene 25672) (P22199 whole entry, looked up): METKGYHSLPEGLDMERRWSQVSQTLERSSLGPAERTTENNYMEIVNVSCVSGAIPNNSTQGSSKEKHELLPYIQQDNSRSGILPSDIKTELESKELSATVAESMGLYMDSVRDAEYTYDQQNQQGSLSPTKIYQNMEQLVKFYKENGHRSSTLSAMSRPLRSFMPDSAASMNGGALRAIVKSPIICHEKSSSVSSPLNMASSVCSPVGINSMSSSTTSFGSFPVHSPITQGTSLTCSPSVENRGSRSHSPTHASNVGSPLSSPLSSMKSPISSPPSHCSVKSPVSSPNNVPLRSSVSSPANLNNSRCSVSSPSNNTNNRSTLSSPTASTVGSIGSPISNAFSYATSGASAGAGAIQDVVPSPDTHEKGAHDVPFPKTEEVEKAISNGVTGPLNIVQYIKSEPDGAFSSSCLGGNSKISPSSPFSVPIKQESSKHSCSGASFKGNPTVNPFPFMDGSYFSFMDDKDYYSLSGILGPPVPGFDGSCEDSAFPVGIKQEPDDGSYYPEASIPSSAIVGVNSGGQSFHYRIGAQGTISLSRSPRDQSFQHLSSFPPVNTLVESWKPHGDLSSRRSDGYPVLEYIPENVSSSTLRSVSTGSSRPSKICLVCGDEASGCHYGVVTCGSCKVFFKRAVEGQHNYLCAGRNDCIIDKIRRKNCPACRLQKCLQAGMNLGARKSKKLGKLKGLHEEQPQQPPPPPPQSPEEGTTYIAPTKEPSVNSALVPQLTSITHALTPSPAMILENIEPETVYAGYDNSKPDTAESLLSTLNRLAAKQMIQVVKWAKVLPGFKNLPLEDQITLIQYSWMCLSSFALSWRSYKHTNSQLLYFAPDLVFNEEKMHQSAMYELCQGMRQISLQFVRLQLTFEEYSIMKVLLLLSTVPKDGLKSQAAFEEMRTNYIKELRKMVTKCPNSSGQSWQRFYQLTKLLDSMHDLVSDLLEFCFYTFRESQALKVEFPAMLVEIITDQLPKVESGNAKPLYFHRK
Sequence of Glucocorticoid receptor (Homo sapiens) (P04150 whole entry, looked up): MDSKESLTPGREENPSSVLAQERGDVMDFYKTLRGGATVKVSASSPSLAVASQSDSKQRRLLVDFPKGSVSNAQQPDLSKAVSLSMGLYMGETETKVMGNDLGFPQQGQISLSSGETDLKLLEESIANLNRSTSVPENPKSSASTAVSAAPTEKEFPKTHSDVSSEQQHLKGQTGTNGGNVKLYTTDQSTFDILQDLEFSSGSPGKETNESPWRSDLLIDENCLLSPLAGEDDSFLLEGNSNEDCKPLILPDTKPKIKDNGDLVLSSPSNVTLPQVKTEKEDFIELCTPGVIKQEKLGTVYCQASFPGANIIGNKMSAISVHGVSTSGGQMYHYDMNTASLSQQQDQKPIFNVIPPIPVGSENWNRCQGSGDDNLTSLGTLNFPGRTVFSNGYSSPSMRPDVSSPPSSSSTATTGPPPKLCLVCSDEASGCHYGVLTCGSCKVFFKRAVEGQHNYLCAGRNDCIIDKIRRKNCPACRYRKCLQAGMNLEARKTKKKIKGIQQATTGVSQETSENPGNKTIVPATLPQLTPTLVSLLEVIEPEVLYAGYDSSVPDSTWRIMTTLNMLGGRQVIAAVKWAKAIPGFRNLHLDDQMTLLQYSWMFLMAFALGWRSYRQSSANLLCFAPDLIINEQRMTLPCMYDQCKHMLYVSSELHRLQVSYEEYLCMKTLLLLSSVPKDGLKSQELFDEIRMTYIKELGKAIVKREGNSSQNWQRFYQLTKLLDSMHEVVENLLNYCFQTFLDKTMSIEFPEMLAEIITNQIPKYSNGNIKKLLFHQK

In the case of CCCCOC(=O)C(C)Oc1ccc(Oc2ccc(C(F)(F)F)cn2)cc1 (centres undefined), the outcome [1] is reported as “inactive”, the outcome [2] is reported as “inactive” and the outcome [3] is reported as “inactive”. The outcome [4] was “inactive”.

With C[C@]12C[C@H](O)[C@H]3[C@@H](CCC4=CC(=O)CC[C@@]43C)[C@@H]1CC[C@@H]2C(=O)CO the outcome [1] was “inactive”, the outcome [2] was “inactive” and the outcome [3] was “inactive”. For the same compound, the outcome [4] was “inactive”, the AC50 (PGR (gene 5241)) was 403 nM (active) and the outcome [5] was “inactive”. The outcome [6] was “inactive” and the AC50 [7] was 25 µM (active).

In the case of CC(C)(c1ccc(O)cc1)c1ccc(O)cc1, the outcome [1] is reported as “inactive”, the AC50 [8] is reported as 63.3 µM (active) and 51 µM (active) and 64.6 µM (active) and the outcome [8] is reported as “inactive”. For the same compound, the outcome [9] was “inactive”, the AC50 [10] was 12.1 µM (active) and the outcome [10] was “inactive”. For the same compound, the AC50 [11] was 0.105 µM (active), the AC50 (PGR (gene 5241)) was 11.2 µM (active) and 8.49 µM (active) and the outcome (PGR (gene 5241)) was “inactive”. For the same compound, the AC50 [6] was 8.08 µM (active) and 10.9 µM (active), the outcome [6] was “inactive” and the AC50 [12] was 16.1 µM (active) [middle of 4 runs]. For the same compound, the AC50 [7] was 8.43 µM (active), the outcome [7] was “inactive” and the AC50 [13] was 8.77 µM (active) and 25.4 µM (active) and 11.6 µM (active). The outcome [14] was “inactive”.

With COC(=O)c1cccc(C)c1S(=O)(=O)NC(=O)Nc1nc(OCC(F)(F)F)nc(N(C)C)n1 the outcome [15] was “inactive”.

CCCOC(=O)c1ccc(C(=O)OCCC)nc1 was tested, and the outcome [1] was “inactive”, the outcome [2] was “inactive” and the outcome [9] was “inactive”. For the same compound, the outcome [3] was “inactive” and the outcome [4] was “inactive”.

For CCCN(CCC)c1c([N+](=O)[O-])cc(C(F)(F)F)c(N)c1[N+](=O)[O-], the outcome [1] was “inactive”, the AC50 [2] was 0.428 µM (active) and the outcome [3] was “inactive”. For the same compound, the outcome [4] was “inactive”, the outcome [16] was “inactive” and the outcome [14] was “inactive”.

In the case of COc1c(Cl)ccc(Cl)c1C(=O)O, the outcome [1] is reported as “inactive”, the outcome [2] is reported as “inactive” and the outcome [3] is reported as “inactive”. For the same compound, the outcome [4] was “inactive”.

With CCCCOC(=O)[C@@H](C)Oc1ccc(Oc2ccc(C(F)(F)F)cn2)cc1 the outcome [1] was “inactive”, the outcome [2] was “inactive” and the outcome [3] was “inactive”. For the same compound, the outcome [4] was “inactive”.

With c1ccc2[nH]c(-c3cscn3)nc2c1 the outcome [1] was “inactive”, the outcome [8] was “inactive” and the outcome [9] was “inactive”. The outcome [3] was “inactive” and the outcome [4] was “inactive”.

For COC(=O)c1ccccc1C(=O)O, the outcome [1] was “inactive”, the outcome [2] was “inactive” and the outcome [3] was “inactive”. The outcome [4] was “inactive”, the outcome [16] was “inactive” and the AC50 [17] was 5.83 µM (active). The outcome [14] was “inactive”.

O=C(Nc1ccc([N+](=O)[O-])cc1Cl)c1cc(Cl)ccc1O was tested, and the outcome [1] was “inactive”, the outcome [2] was “inactive” and the outcome [3] was “inactive”. For the same compound, the outcome [4] was “inactive” and the outcome [14] was “inactive”.

CC(=O)[C@H]1CC[C@H]2[C@@H]3CCC4=CC(=O)CC[C@]4(C)[C@H]3CC[C@]12C was tested, and the outcome [1] was “inactive”, the outcome [2] was “inactive” and the outcome [3] was “inactive”. For the same compound, the outcome [4] was “inactive”, the AC50 [7] was 1.16 µM (active) and the AC50 [18] was 6.22 µM (active). For the same compound, the outcome [13] was “inactive”, the AC50 [14] was 4.07 µM (active) and the outcome [14] was “inactive”.

CCCCC(CC)CN1C(=O)C2C3C=CC(C3)C2C1=O (centres undefined) was tested, and the outcome [1] was “inactive”, the outcome [2] was “inactive” and the outcome [3] was “inactive”. For the same compound, the outcome [4] was “inactive”, the outcome (PGR (gene 5241)) was “inactive” and the AC50 [17] was 25 µM (active). For the same compound, the outcome [14] was “inactive”.

COC(=O)c1ccccc1S(=O)(=O)NC(=O)Nc1nc(OC(F)F)cc(OC(F)F)n1 was tested, and the outcome [15] was “inactive”.

CCCN(CCC)C(=O)SCC was tested, and the outcome [1] was “inactive”, the outcome [2] was “inactive” and the outcome [8] was “inactive”. The outcome [9] was “inactive”, the outcome [10] was “inactive” and the outcome [3] was “inactive”. The outcome [4] was “inactive”, the outcome (PGR (gene 5241)) was “inactive” and the outcome [19] was “inactive”. For the same compound, the AC50 [17] was 7.09 µM (active), the outcome [12] was “inactive” and the outcome [14] was “inactive”.
